# Experimental data as given in PubChem BioAssay.
# Molecular target: Follistatin-related protein 3 (Homo sapiens) (UniProt O95633)
# Experiment: FSTL3 binders on small-molecule microarrays, primary screen, biochemical, small-molecule microarray, 635 nm fluorescence (AID 1105);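 further: score merges emission near 667 nm and signal to noise per printed spot across three slides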
# Settings: FSTL3 binding, higher = more signal
# Chain of Follistatin-related protein 3 (Homo sapiens) (O95633 whole entry, looked up): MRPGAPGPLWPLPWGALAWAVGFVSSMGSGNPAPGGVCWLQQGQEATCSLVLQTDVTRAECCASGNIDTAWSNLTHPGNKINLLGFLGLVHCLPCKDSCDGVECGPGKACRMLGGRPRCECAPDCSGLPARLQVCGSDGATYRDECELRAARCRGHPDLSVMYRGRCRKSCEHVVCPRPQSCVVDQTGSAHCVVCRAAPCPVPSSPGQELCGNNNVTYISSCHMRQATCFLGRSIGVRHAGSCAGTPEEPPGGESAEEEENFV
row,SMILES,composite z-score
1,NC(=O)NCC#Cc1ccc2c(c1)[C@]1(C(=O)N2)[C@H](C(=O)O)[C@H]2C(=O)O[C@H](c3ccccc3)[C@H](c3ccccc3)N2[C@@H]1c1ccc(OCCO)cc1,0.582
2,[N-]=[N+]=Nc1ccccc1C[C@]1(C(=O)N2CCOCC2)N=C(c2ccc(OCCCO)cc2)O[C@H]1c1ccccc1,1.01
3,COc1ccc(C#Cc2ccc3c(c2)[C@]2(C(=O)N3)[C@H](c3ccc(O)cc3)N3[C@H](c4ccccc4)[C@H](c4ccccc4)OC(=O)[C@H]3[C@@H]2C(=O)O)cc1,-0.114
4,O=C1O[C@@H](c2ccccc2)[C@@H](c2ccccc2)N2[C@@H](c3ccc(OCCO)cc3)[C@]3(C(=O)Nc4ccccc43)[C@@H](C(=O)O)[C@H]12,-0.415
5,C=C(/C(=C/C[C@H](OC(C)=O)c1cccc(OCCO)c1)c1cnc2ccccc2c1)C(C)C,1.49
6,COc1ccc([Si](C)(C)[C@H]2[C@H](CCn3cc([C@H](O)c4ccccc4)nn3)O[C@@]3(C(=O)N(Cc4ccc(N5C(=O)c6cccc7cccc5c67)cc4)c4ccccc43)[C@@H]2C)cc1,-0.617
7,CCC(CC)C(O)C1C=CC2C(=O)N(c3ccccc3)C(=O)C2N1Nc1ccc(C(C)C)cc1 (stereo not given),0.932
8,COC1OC[C@]2(C)[C@H]3C4=C(CN2C(=O)OC(C)(C)C)[C@H](C)C(CO)C(CO)C4CC[C@@H]13 (stereo not given in full),0.823
9,COC(=O)[C@@]1(Cc2ccccc2N=[N+]=[N-])N=C(c2ccc(OCCCO)cc2)O[C@H]1c1ccccc1N=[N+]=[N-],0.419
10,CC1CC/C=C\[C@H]2OC34C=CCN(C(C)C)C(=O)[C@H]3N(CCCCCCO)C(=O)[C@@H]4C2C(=O)O1 (stereo not given in full),-0.931
